# A selection: hits, their analogues and other compounds. The true share with any hit is near 9%.
# JMJD2A Tudor inh = qHTS Assay for Inhibitors of JMJD2A-Tudor Domain | Lysine-specific demethylase 4A (Homo sapiens), O75164 | Potency, µM (top dose mostly 114 µM), for the others: at the highest dose activity change, negative = inhibition, actives largely listed as inhibitors | actives 4.4% (n = 390,000) | AlphaScreen JMJD2A-Tudor / H3K4me3 peptide binding | AID 504339, 2011; further: on the % scale 0 is the no-effect control and ±100 the full control effect; nearly all actives have a fitted effect of over 50% in size
# BAZ2B block = qHTS Assay for Inhibitors of BAZ2B | Bromodomain adjacent to zinc finger domain protein 2B (Homo sapiens), Q9UIF8 | AlphaScreen BAZ2B-H3K14Ac peptide displacement | Potency, µM (series often up to 114 µM), without a hit: top-dose activity change, negative = inhibition, usual class: inhibitors | actives 4.4% (n = 360,000) | AID 504333, 2011; further: on the % scale 0 is the no-effect control and ±100 the full control effect; nearly all actives have a fitted effect of over 60% in size
#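 Inhibition is scored as reduced AlphaScreen emission. The BAZ2B/b-H3(5-23)K14Ac complex (50 nM each) in PBS pH 7.4, 0.01% Tween-20 meets compound (up to 110 uM) for 30 min at RT before bead addition.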
# PLK1 PBD inh = qHTS for Inhibitors of PLK1-PDB (polo-like kinase 1 - polo-box domain): Primary Screen | Serine/threonine-protein kinase PLK1 (Homo sapiens), P53350 | Plk1 PBD binding of FITC phosphopeptide, fluorescence polarization | Potency, µM, for the others: max response, negative = inhibition, most hits filed as inhibitors | actives 2.8% (n = 360,000) | AID 720504, 2013; further: series mostly up to about 57 µM; on the % scale 0 is the no-effect control and ±100 the full control effect; nearly all actives have a fitted effect of over 65% in size
# HP1b binding inh = HTS for Inhibitors of HP1-beta Chromodomain Interactions with Methylated Histone Tails | Chromobox protein homolog 1 (Homo sapiens), P83916 | AlphaScreen HP1-beta / biotin-H3K9me3 peptide binding | Potency, µM (series often up to 114 µM), inactives show at the top dose activity change, negative = inhibition, hits mostly inhibitors | actives 0.56% (n = 390,000) | AID 540317, 2011; further: nearly all actives have a fitted effect of over 70% in size
# Target sequence (P83916 whole entry, looked up): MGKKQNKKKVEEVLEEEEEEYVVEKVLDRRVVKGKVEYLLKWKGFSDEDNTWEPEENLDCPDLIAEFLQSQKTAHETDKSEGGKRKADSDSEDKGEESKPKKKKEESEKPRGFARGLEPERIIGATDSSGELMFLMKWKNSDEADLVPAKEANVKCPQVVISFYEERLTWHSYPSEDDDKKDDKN
#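 Compound inhibition of the preformed complex between 50 nM HP1-beta and 50 nM biotinylated H3K9me3 peptide was read by AlphaScreen. Buffer was PBS pH 7.4 with 0.01% Tween-20. Incubations ran 30 min at room temperature, with 10 ug/mL donor/acceptor beads.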
# ALOX12 inh = Primary qHTS assay for inhibitors of human arachidonate 12S-lipoxygenase (ALOX12): Round 2; Polyunsaturated fatty acid lipoxygenase ALOX12 (Homo sapiens), P18054; Potency, µM (doses to about 108 µM), inactives show at the top dose activity change, negative = inhibition, hits mostly inhibitors; purified 12hLO, xylenol orange hydroperoxide absorbance; actives 1.1% (n = 580,000); further: on the % scale 0 is the no-effect control and ±100 the full control effect
#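 Purified human 12hLO (150 nM final) in 25 mM Hepes, 0.01% Triton X-100, pH 7.0 was preincubated 15 min at room temperature with compound. Then 40 uM arachidonic acid was added, 30 min. Hydroperoxide was read by Fe-XO absorbance ratio 573/405 nm.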
# G9a inh = qHTS Assay for Inhibitors of Histone Lysine Methyltransferase G9a; Histone-lysine N-methyltransferase EHMT2 (Homo sapiens), Q96KQ7; G9a H3K9 monomethylation, AlphaScreen, 2 h; Potency, µM (top dose mostly 102 µM), for inactives: at the top dose activity, negative = inhibition, hits mostly inhibitors; actives 8.8% (n = 350,000); AID 504332, 2011; further: on the % scale 0 is the no-effect control and ±100 the full control effect; nearly all actives have a fitted effect of over 75% in size
# Target sequence (Q96KQ7 913-1193 limits assumed): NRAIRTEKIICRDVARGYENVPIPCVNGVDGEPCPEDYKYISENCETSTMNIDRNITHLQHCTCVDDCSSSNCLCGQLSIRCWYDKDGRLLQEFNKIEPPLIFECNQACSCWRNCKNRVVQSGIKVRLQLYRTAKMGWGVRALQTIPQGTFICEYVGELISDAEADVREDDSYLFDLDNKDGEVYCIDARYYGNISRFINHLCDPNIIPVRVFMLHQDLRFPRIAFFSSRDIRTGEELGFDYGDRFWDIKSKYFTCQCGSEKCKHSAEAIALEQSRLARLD
#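 G9a (20 nM) was preincubated 15 min with compound, then reacted 2 h at room temperature with 500 nM biotin-H3K9 peptide and 20 µM SAM. Monomethyl-H3K9 detected by AlphaScreen using anti-H3K9me1 antibody.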
# * = called active by the depositor; ? = inconclusive; nt = no result given; [ ] = another dose, or the depositor's remark. The call rests on the fitted dose curve; in most records, active means well fitted curve in the direction sought with a large enough effect; inconclusive means small, poorly fitted or top-dose-only effect, or another doubt; inactive means no such curve, though single readings can be large; an effect the other way counts as inactive or inconclusive. Potency means the concentration at half of the fitted maximal effect.
SMILES,JMJD2A Tudor inh,BAZ2B block,PLK1 PBD inh,HP1b binding inh,ALOX12 inh,G9a inh
CSCc1nc(-c2ccncc2)nn1Cc1ccc2c(c1)OCO2,nt,nt,nt,nt,50%,nt
CCCCC(=O)NC1C2CC3CC(C2)CC1C3 (configuration not stated),nt,nt,nt,nt,8%,nt
Cc1cccc(-n2c(-c3ccoc3C)n[nH]c2=S)c1,8.9µM*,-11%,-9%,-17%,?,6.3µM*
Cc1ccc(/C=c2\sc3n(c2=O)CN(c2ccc(Br)cc2)CN=3)o1,-5%[11.4 µM],-22%,?,-32%,10%,8.9µM*
Cc1ccc(C(=O)/C=C/c2c[nH]c3ccccc23)cc1,-16%,?,0%,30%,?,3%[12.7 µM]
CN1CCC(CCNC(=O)C2CCCN(S(=O)(=O)c3ccccc3)CCC(=O)NCC2)CC1 (configuration not stated),nt,nt,nt,nt,1%,nt
FC(F)(F)c1cc(-c2ccco2)nc(-n2cnc3ccccc32)n1,-4%,5%,-4%,14%,16%,-3%[2.33 µM]
Cc1cnn(CCC(=O)NNC(=S)Nc2ccccc2)c1,-1%,-2%,-2%,37%,24%,-3%[59 µM]
COc1cc(OC)c(C(=O)c2ccccc2[N+](=O)[O-])c(OC)c1,nt,nt,-3%,nt,-19%,nt
Cc1ccc2[nH]c(-c3cccc(N)c3)cc2c1,?,50µM*,-1%,?,0%,50µM*
Cc1ccc(CNc2nc3c(c(=O)[nH]c(=O)n3C)n2Cc2cccc(C)c2)cc1,nt,nt,nt,nt,9%,nt
CCc1nnc(NS(=O)(=O)c2ccc(NC(=O)c3ccc(S(=O)(=O)N(CC)CC)cc3)cc2)s1,-14%,2%,-22%,66%,75%,-12%
CC(C)NS(=O)(=O)c1ccc(C(=O)NCc2ccc(-c3nc4ccccc4s3)o2)cc1,nt,nt,nt,nt,25µM*,nt
CC1CCN(C(=O)C(C)OC(=O)c2cnc3ccccc3n2)CC1 (configuration not stated),nt,nt,nt,nt,8%,nt
COc1ccc(OC)c(/C=C2\SC(=S)N(C(C(=O)O)c3ccccc3)C2=O)c1 (configuration not stated),-28%,-33%,-29%,6%,?,nt
Cc1ncsc1CCC(=O)N1CCC2(CCNCC2)CC1,nt,nt,nt,nt,16µM*,nt
COc1ccc(S(=O)(=O)N2CCCC2C(=O)NCC(=O)Nc2cccc(Cl)c2C)cc1 (configuration not stated),-16%,-13%,-7%,11%,?,-8%
COc1cccc(OC)c1OCCCCN1CCC(Cc2ccccc2)CC1,3.2µM*,28µM*,-4%,?,?,13µM*
Cc1sc2nc(CSCC(=O)Nc3ccc(C(F)(F)F)cc3)[nH]c(=O)c2c1C,-10%,8%,-3%,49%,-11%,-6%[2.33 µM]
COc1cc(OC)c(C2Nc3cccc4cccc(c34)N2)c(OC)c1,50µM*,35µM*,-16%,?,?,28µM*
COc1ccc(-c2nn(-c3ccccc3)cc2C(=O)Nc2cccc(C(=O)O)c2)cc1[N+](=O)[O-],50µM*,40µM*,-22%,-28%,?,nt
C=CCn1c(SCc2ccc(C#N)cc2)nnc1-c1cccc(OC)c1,2%,-2%,-8%,13%,-22%,1%
CN(C)c1ccc(-c2nc(-n3ccnc3)c3ccccc3n2)cc1,nt,nt,nt,nt,?,5%[0.501 µM]
Cc1cc(C)n2nc(SCc3ncc(-c4ccccc4)o3)nc2n1,-27%,-4%,-27%,24%,-27%,-1%[2.33 µM]
C#CCn1cc(/C=N/NC(=O)COc2cccc3cccnc23)c2ccccc21,?,?,-9%,13%,-27%,3.2µM*
SMILES,JMJD2A Tudor inh,BAZ2B block,PLK1 PBD inh,HP1b binding inh,ALOX12 inh,G9a inh
O=C(NNC(=O)c1ccc(NC(=O)c2ccccc2)cc1)Nc1ccccc1,?,71µM*,-14%,15%,-15%,?
Cc1ccc(/C=C/C(=O)OCC(=O)NCc2ccccc2)o1,-13%,1%,-5%,-10%,-6%,45µM*
COc1ccc(S(=O)(=O)NCC(c2cccnc2)N2CCN(c3ccc(F)cc3)CC2)cc1C (configuration not stated),?,?,-4%,-16%,0%,?
CCc1ccc(NC(=O)Cc2c(C(=O)O)n(C)c3ccccc23)cc1,-13%,28µM*,-1%,21%,0%,?
CC(C)C(=O)Nc1cccc(NC(=S)NC(=O)c2ccc3c(c2)OCO3)c1,22µM*,-15%,-3%,11%,3.5µM*,65%
O=[N+]([O-])c1ccc(Nc2ccccc2O)c([N+](=O)[O-])c1,nt,nt,4%,nt,?,nt
CCN(Cc1ccccc1)C(=O)CCc1nc(CN2CCN(C(=O)c3ccc([N+](=O)[O-])cc3)CC2)no1,-10%,-33%,-17%,36%,?,79µM*
CCOC(=O)c1c(C)n(-c2ccccc2)c2ccc(OC(=O)c3cccc(Cl)c3)cc12,1%,3%,nt,53%,0%,-27%[59 µM]
CC(C)C(=O)NC(c1ccc(Cl)cc1Cl)c1ccc2cccnc2c1O (configuration not stated),-14%,?,1%,34%,-29%,44%[0.501 µM]
C=C(C)C(=O)Oc1ccc(N=Nc2ccc(C)cc2)ccc1=O,3.5µM*,nt,21µM*,10µM*,22µM*,nt
CC1(C)C2CCC(C2)C1(C)NC(=O)CNCc1cccs1 (configuration not stated),25µM*,nt,-8%,?,-26%,11µM*
Cn1cnnc1SCC(=O)Nc1ccc(Cl)cn1,9%,2%,-12%,13%,19%,25%[59 µM]
Cc1ccccc1S(=O)(=O)N1C(c2ccc(Cl)c(Cl)c2)CC=C(C(=O)O)C1c1cccc(Br)c1 (configuration not stated),nt,nt,24µM*,nt,50µM*,nt

# Source: PubChem BioAssay (National Center for Advancing Translational Sciences (NCATS))
